According to PubChem BioAssay AID620 (Sanford-Burnham Center for Chemical Genomics, 2007):
The whole screen tested about 87,000 compounds, of which about 360 (0.41%) were called active. Only a selection was taken, and actives are over-represented in it overall. Values without a mark were called inactive. No stated cut-off is given here; in the data, active means cytotoxicity above about 50%; inactive means the rest.

Experiment: HT1080 cell viability loss – fluorescence readout (AID 620);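 further: cells exposed to compound overnight then 4 h with Alamar Blue; 0% = vehicle DMSO and 100% = killing control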
Conditions: at 10 µM, stronger effect = higher value

Question: For O=C(NCc1ccccn1)[C@@H]1C[C@H]1[C@@H](NP(=O)(c1ccccc1)c1ccccc1)c1ccccc1, which cytotoxicity is on record?
Answer: -17.9%

Question: With Cc1ccccc1S(=O)(=O)Cc1ccc(C(=O)N2CC(C)CC(C)C2)o1 (stereo not drawn) as the compound, how does the cytotoxicity read?
Answer: -14.1%

Question: With Cc1ccc2nc(N/N=C\c3ccc([N+](=O)[O-])o3)nc(-c3ccccc3)c2c1 as the compound, how does the cytotoxicity read?
Answer: 13.6%

Question: Which cytotoxicity does the source give for CCOC(=O)N1CCN(C(=O)c2cc(-c3ccc(OCC)cc3)nc3ccccc23)CC1 here?
Answer: 54.9% (active)

Question: Which cytotoxicity does the source give for CCOc1ccc2nc(NCCO)[nH]c2c1 here?
Answer: -12%

Question: With COc1ccc(N/N=C(\C=N\O)C(=O)c2ccc(OC)cc2)cc1 as the compound, how does the cytotoxicity read?
Answer: 59% (active)

Question: With COc1ccc(CNC(=O)C2CC(c3ccc(OC)cc3)=NO2)cc1 (stereo not drawn) as the compound, how does the cytotoxicity read?
Answer: -0.6%

Question: For COc1ccc(-n2c3c(cc(C(=O)Nc4ccc(C)cc4)c2=O)C(=O)CCC3)cc1, which cytotoxicity is on record?
Answer: 14.6%

Question: Which cytotoxicity does the source give for CCOc1c(OC)cccc1C1CC(=O)Nc2cc3c(cc21)OCCO3 (stereo not drawn) here?
Answer: -3.8%

Question: Which cytotoxicity does the source give for O=C(Nc1cccc(NC(=O)c2cccnc2Cl)c1)c1ccco1 here?
Answer: -4%

Question: Which cytotoxicity does the source give for COC(=O)c1ccc(OC(=O)c2ccc(OC)c(OC)c2)c(OC)c1 here?
Answer: -8%

Question: With COc1ccc(OC)c(C2=Nn3c(nnc3-c3cc(OC)c(OC)c(OC)c3)SC2)c1 as the compound, how does the cytotoxicity read?
Answer: 64.1% (active)

Question: Which cytotoxicity does the source give for CC(C)Sc1nc(-c2ccccc2)cc(=O)[nH]1 here?
Answer: 16.9%

Question: With CCCCCCCCCCn1c2c(c(=N)c3c1CCC3)CCC2 as the compound, how does the cytotoxicity read?
Answer: 38.3%

Question: For COc1ccc(-c2nnc(Nc3nc4c(OC)cccc4s3)o2)c(OC)c1, which cytotoxicity is on record?
Answer: 8.4%

Question: For C=CCn1c(SCc2c(C)noc2C)nc2cc(C(=O)O)ccc2c1=O, which cytotoxicity is on record?
Answer: 25.6%

Question: With COc1cccc2c(=O)n(CC(=O)NC3CCCC3)ccc12 as the compound, how does the cytotoxicity read?
Answer: 2.2%

Question: For CC(=O)NC1C(=O)N(C)c2ccc(Br)cc21 (stereo not drawn), which cytotoxicity is on record?
Answer: -16.4%

Question: With COc1ccc(C(=O)Nn2c(C)ccc2C)cc1OC as the compound, how does the cytotoxicity read?
Answer: -1%

Question: With Cc1ccccc1-c1nc(CN2CCCC(C(=O)NCc3cccnc3)C2)c(C)o1 (stereo not drawn) as the compound, how does the cytotoxicity read?
Answer: -7.7%

Question: For COc1ccc(S(=O)(=O)Cc2ccc(C(=O)N3CCN(c4cccc(C)c4)C(C)C3)o2)cc1 (stereo not drawn), which cytotoxicity is on record?
Answer: 52.2% (active)

Question: Which cytotoxicity does the source give for CCN1CC=C2C(C#N)=C(N)C(C#N)(C#N)[C@H](c3ccoc3)[C@H]2C1 here?
Answer: -2.2%

Question: With CCOc1ccccc1NC(=O)CN(c1ccc(C)cc1)S(=O)(=O)c1c(C)noc1C as the compound, how does the cytotoxicity read?
Answer: -3.3%

Question: Which cytotoxicity does the source give for CCN(CC)S(=O)(=O)c1cccc(C(=O)Nc2ccc(Cl)cn2)c1 here?
Answer: -7.6%

Question: With CC1=C/C(=N\OS(=O)(=O)c2ccccc2)C=CC1=O as the compound, how does the cytotoxicity read?
Answer: 35.8%

Question: Which cytotoxicity does the source give for CC1=C(C)/C(=N\OS(=O)(=O)c2ccccc2)C=CC1=O here?
Answer: 70.2% (active)

Question: For COc1ccc(C(=O)c2ccc(OC)c(OC)c2)cc1OC, which cytotoxicity is on record?
Answer: 14.8%

Question: Which cytotoxicity does the source give for CCOc1ccc(NC(=O)CSc2nnc(-c3ccco3)n2C)cc1 here?
Answer: -3.7%

Question: Which cytotoxicity does the source give for CCOC(=O)N1CCN(C(=O)c2ccccc2-c2ccccc2)CC1 here?
Answer: 58.5% (active)

Question: For COc1ccccc1CNC(=O)CCS(=O)(=O)c1cccs1, which cytotoxicity is on record?
Answer: -8.3%

Question: Which cytotoxicity does the source give for O=C(CCc1ccccc1)Nc1ccc(Cl)cn1 here?
Answer: 52.1% (active)

Question: With CN(C)CCCNC(=O)CC(c1ccccc1)c1ccccc1O (stereo not drawn) as the compound, how does the cytotoxicity read?
Answer: 5.3%

Question: With COc1ccc2c(c1)Sc1ccccc1N2CCN(C)C as the compound, how does the cytotoxicity read?
Answer: 58.8% (active)

Question: For COc1ccc(C(=O)c2ccc(OC)c(N)c2)cc1N, which cytotoxicity is on record?
Answer: 53.8% (active)

Question: With COc1ccc(OCCSc2nnc3sc4ccccc4n23)cc1 as the compound, how does the cytotoxicity read?
Answer: -2.4%

Question: With OCCN1CCN(CCCN2c3ccccc3Sc3ccc(Cl)cc32)CC1 as the compound, how does the cytotoxicity read?
Answer: 22.8%

Question: For COc1ccc(C(=O)/C=C(\N)C(F)(F)F)c(O)c1, which cytotoxicity is on record?
Answer: -3.6%

Question: Which cytotoxicity does the source give for CCOc1ccc(C(=O)Cc2ccc3oc(C(=O)O)cc3c2)c(O)c1 here?
Answer: -8.8%

Question: Which cytotoxicity does the source give for Cc1nnc(SCC(=O)Nc2ccc3c(c2)OCO3)o1 here?
Answer: 12.7%

Question: For CC(CN1CCCCC1)OC(=O)Cc1ccc(Cl)cc1 (stereo not drawn), which cytotoxicity is on record?
Answer: -6.9%

Question: With O=C(Nc1cc(Cl)ccc1O)C1CCCO1 (stereo not drawn) as the compound, how does the cytotoxicity read?
Answer: -2.4%

Question: With COc1ccc(C2C(C#N)=C(N)Oc3cc(O)ccc32)cc1OC (stereo not drawn) as the compound, how does the cytotoxicity read?
Answer: -13.3%

Question: With Cc1cc(NC(=O)C2CC(c3ccc(Cl)cc3)=NO2)no1 (stereo not drawn) as the compound, how does the cytotoxicity read?
Answer: -7.6%

Question: Which cytotoxicity does the source give for CCCOC(=O)c1[nH]c2c(c1C)C(=O)CC(c1cccs1)C2 (stereo not drawn) here?
Answer: 66.7% (active)

Question: For COC(=O)CSc1nnc(CNS(=O)(=O)c2ccc(C)cc2)n1C, which cytotoxicity is on record?
Answer: 6.8%

Question: For Cc1ccc2c(c1)[C@H]1OCC[C@H]1[C@@H](c1ccncc1)N2, which cytotoxicity is on record?
Answer: -2.2%

Question: For CCCCNC(=O)c1ccc2c(c1)N(CC)C(=O)c1ccccc1S2(=O)=O, which cytotoxicity is on record?
Answer: -4.4%

Question: With CCSc1nnnn1-c1ccccc1 as the compound, how does the cytotoxicity read?
Answer: 11%

Question: With O=C(CNS(=O)(=O)c1ccc(F)cc1)N1CCN(c2ccccc2)CC1 as the compound, how does the cytotoxicity read?
Answer: 7%

Question: With COc1ccc2nc3oc(C(=O)N4CCN(c5ccccc5F)CC4)cc3cc2c1 as the compound, how does the cytotoxicity read?
Answer: -0.7%

Question: With C=Cn1c(C(=O)O)cc(CC)c1-c1ccccc1 as the compound, how does the cytotoxicity read?
Answer: -2.7%

Question: For CCN1CCN(Cc2nc3c(c(=O)[nH]c(=O)n3C)n2Cc2ccccc2Cl)CC1, which cytotoxicity is on record?
Answer: 4.2%

Question: With CCN1C(=O)/C(=C/N2CCc3ccccc32)SC1=S as the compound, how does the cytotoxicity read?
Answer: 5.1%

Question: For CCOC(=O)CSC1=C(C#N)C(c2ccc(C)s2)CC(=O)N1 (stereo not drawn), which cytotoxicity is on record?
Answer: 58% (active)

Question: For N#CC1=C2SCC(O)(c3ccccc3)N2C(=O)CC1c1ccccc1 (stereo not drawn), which cytotoxicity is on record?
Answer: 63.1% (active)

Question: Which cytotoxicity does the source give for CCOC(=O)C(C)Oc1cccc2c(=O)n(CC(=O)NCc3ccco3)ccc12 (stereo not drawn) here?
Answer: 65.3% (active)

Question: With CC[Si](CC)(CC)c1c2c(nc3ccc(OC)cc13)-c1cccc(=O)n1C2 as the compound, how does the cytotoxicity read?
Answer: -6.3%

Question: For Cc1ccsc1C(=O)N1CC(=O)Nc2ccccc21, which cytotoxicity is on record?
Answer: -1.3%

Question: For CCN(CC)Cc1c(-c2ccccc2)[nH]c2ccc(C)cc2c1=O, which cytotoxicity is on record?
Answer: 5.1%

Question: With CC1/C(=N/O)CC(c2ccccc2)N(C)C1c1ccccc1 (stereo not drawn) as the compound, how does the cytotoxicity read?
Answer: -0.2%

Question: For COc1ccc(C(=O)C(CN2CCOCC2)c2ccccc2)cc1 (stereo not drawn), which cytotoxicity is on record?
Answer: 27%

Question: Which cytotoxicity does the source give for CCn1c(SCC(=O)Nc2ccc3c(c2)OCO3)nnc1-c1cnccn1 here?
Answer: 102% (active)

Question: Which cytotoxicity does the source give for COC(=O)c1ccc(Cl)c(NS(=O)(=O)c2ccc3c(c2)OCCO3)c1 here?
Answer: 35.5%

Question: Which cytotoxicity does the source give for O=C(COc1ccccc1)NCC(c1cccs1)N1CCOCC1 (stereo not drawn) here?
Answer: -8.1%

Question: For Cc1cnc(C(=O)OCC(=O)N2c3ccccc3NC(=O)C2(C)C)cn1, which cytotoxicity is on record?
Answer: -0.5%

Question: With Cn1c(C(=O)N2CCC(C(=O)N3CCOCC3)CC2)cc2sccc21 as the compound, how does the cytotoxicity read?
Answer: 4.3%

Question: With CCOC(=O)CSc1nc(-c2ccccc2)cc(C(F)(F)F)n1 as the compound, how does the cytotoxicity read?
Answer: -7.2%

Question: For COCCOC(=O)c1[nH]c2c(c1C)C(=O)CC(c1ccc(F)cc1)C2 (stereo not drawn), which cytotoxicity is on record?
Answer: -9%

Question: For CCC(C)OC(=O)c1[nH]c2c(c1C)C(=O)CC(c1ccc(N(C)C)cc1)C2 (stereo not drawn), which cytotoxicity is on record?
Answer: -1.9%

Question: For Cc1oc2c(c1C(=O)Nc1cccc(C(=O)O)c1)CCCC2, which cytotoxicity is on record?
Answer: 9.3%

Question: Which cytotoxicity does the source give for COc1ccccc1NC(=O)N(Cc1ccco1)Cc1cc2cccc(C)c2[nH]c1=O here?
Answer: -8%

Question: For CCCCCCSC1=C(C#N)C(c2ccc(C)o2)CC(=O)N1 (stereo not drawn), which cytotoxicity is on record?
Answer: 29.7%

Question: For O=C(CSc1oc(-c2ccc(F)cc2)nc1S(=O)(=O)c1ccc(F)cc1)NCC1CCCO1 (stereo not drawn), which cytotoxicity is on record?
Answer: 4.4%

Question: With O=C(O)CCn1c(=O)c2ccccc2c2ccccc2c1=O as the compound, how does the cytotoxicity read?
Answer: 2%

Question: For CN1C(=O)CSc2ccc(NC(=O)N3CCc4ccccc43)cc21, which cytotoxicity is on record?
Answer: 64.2% (active)

Question: Which cytotoxicity does the source give for CC(=C/c1ccccc1)/C=N/NC(=O)c1cnccn1 here?
Answer: -7.1%

Question: Which cytotoxicity does the source give for Cc1[nH]nc2c1C(C1CC=CCC1)C(C#N)=C(N)O2 (stereo not drawn) here?
Answer: 73% (active)

Question: Which cytotoxicity does the source give for CCOC(=O)c1[nH]c(C)c(C(=O)Nc2cc(OC)ccc2OC)c1C here?
Answer: 58% (active)

Question: With O=C(CSc1ncn(-c2ccccc2)n1)c1cccs1 as the compound, how does the cytotoxicity read?
Answer: -3.1%

Question: With COC(=O)c1ccc(Oc2cc(C)nc(-n3nc(C)cc3C)n2)cc1 as the compound, how does the cytotoxicity read?
Answer: 68.3% (active)

Question: Which cytotoxicity does the source give for CCn1c(=O)n(CC)c2cc(S(=O)(=O)N3CCc4ccccc43)ccc21 here?
Answer: 71.3% (active)

Question: For CCc1c(C)nc2ncnn2c1NCCc1ccc(OC)cc1, which cytotoxicity is on record?
Answer: 61.9% (active)

Question: For COc1cccc(Oc2nnnn2-c2ccccc2)c1, which cytotoxicity is on record?
Answer: -0.2%

Question: Which cytotoxicity does the source give for CC(C)(C)c1ccc(C(=O)Nc2cnccn2)cc1 here?
Answer: -0.1%

Question: With COc1ccc(C2CC(=O)c3cnc(N4CCN(Cc5ccccc5)CC4)nc3C2)cc1 (stereo not drawn) as the compound, how does the cytotoxicity read?
Answer: 22.6%

Question: Which cytotoxicity does the source give for CC(C)(C)c1csc(NC(=O)Cn2c(=O)oc3ccccc32)n1 here?
Answer: -6.8%

Question: For O=C(Nc1ccc(-c2nc3ccc(NC(=O)c4cccs4)cc3[nH]2)cc1)c1cccs1, which cytotoxicity is on record?
Answer: 16.4%

Question: Which cytotoxicity does the source give for Cn1cnnc1SCC(=O)Nc1ccccc1 here?
Answer: 5.5%

Question: For COc1ccc2nc(NCc3ccccc3)[nH]c2c1, which cytotoxicity is on record?
Answer: 24.9%

Question: For O=C1NC(c2ccccc2)C(C(=O)c2cccs2)=C1O (stereo not drawn), which cytotoxicity is on record?
Answer: -9.1%

Question: For COC(=O)c1ccc(NC(=O)CSc2nncn2C)cc1, which cytotoxicity is on record?
Answer: 3.9%

Question: Which cytotoxicity does the source give for CO/N=C/C(=N\Nc1ccc(C)cc1)C(=O)c1ccc(OC)cc1 here?
Answer: 53.7% (active)

Question: With c1ccc(Nc2ccccc2Nc2ccccn2)nc1 as the compound, how does the cytotoxicity read?
Answer: 0.4%

Question: Which cytotoxicity does the source give for CC1(C)CC2CC(C)(CN2C(=O)Cc2ccccc2)C1 (stereo not drawn) here?
Answer: -25%

Question: With Cc1cccnc1Nc1nc(-c2ccc(O)c(O)c2)cs1 as the compound, how does the cytotoxicity read?
Answer: 9.2%

Question: Which cytotoxicity does the source give for CCc1cccc(CC)c1NC(=O)CSc1nnc(C(C)C)n1CC here?
Answer: 0.9%

Question: For COc1ccc(-c2nc3ccccc3s2)cc1O, which cytotoxicity is on record?
Answer: -4%

Question: For COc1ccc(S(=O)(=O)n2nc(-c3cc(OC)c(OC)c(OC)c3)cc2N)cc1OC, which cytotoxicity is on record?
Answer: 1.5%
